In ChEMBL document CHEMBL3988442, “University of Dundee, Small-Polar-MMV Screening Library” (2021):
In all, about 53,000 compounds went through this assay and about 900 (1.7%) showed an effect of 50% or more. The list comes from a sample in which strong results are over-represented; it also holds similar structures and randomly drawn compounds.

Each compound was assayed on Mycobacterium tuberculosis (assay: Cornell - Phenotypic assay to identify agents that inhibit growth of Mycobacterium tuberculosis). Conditions: 10 mM as filed; unlikely as a test dose.
Assay type: functional
Set-up: scale not given: direction of the effect not stated beside the values

| SMILES | Percent Effect [%] |
| --- | --- |
| CC(=O)Nc1nc(C(=O)NC(C)c2cccnc2)cs1 (stereo not drawn) | -20.46 |
| CC1CCCCN1C(=O)c1ccc(=O)[nH]n1 (stereo not drawn) | -37.74 |
| CCc1csc(C2CCCN(C(=O)c3ccc(=O)n(CC)n3)C2)n1 (stereo not drawn) | -10.64 |
| Cn1nc(Cl)cc1C(=O)N1CCC(C(=O)c2nc3ccccc3s2)CC1 | -10.64 |
| COc1ccc(C2CCCN2C(=O)Nc2ccc(OC)nc2)cc1 (stereo not drawn) | 1.248 |
| Cc1cn2c(n1)CCC(NC(=O)c1[nH]nc(C)c1Br)C2 (stereo not drawn) | -35.87 |
| O=C(c1cc(-n2cccn2)ccn1)N(CC1CCC1)CC(F)(F)F | 16.8 |
| COCc1nc2cc(NCc3csc(C)n3)ccc2o1 | 107.6 |
| COc1ccccc1N1CCN(CC(=O)NC(C)c2ccco2)CC1 (stereo not drawn) | 25.38 |
| O=C(O)C(F)(F)F.O=C(c1ncccn1)N1C[C@H]2CCC[C@@]2(COc2ccccn2)C1 | -0.9925 |
| CCc1nnc(Nc2cc(C)nc(C3CCN(c4ccncn4)C3)n2)s1 (stereo not drawn) | -19.2 |
| Cc1cccc(NC2CCN(C(=O)Nc3cccc4[nH]ccc34)CC2)n1 | 103.5 |
| Clc1ccc(COCC2CCN(Cc3ccccn3)CC2)cc1.O=C(O)C(=O)O | 33.78 |
| O=C(NCCc1cccc(F)c1)C1(n2cnnn2)CCCCC1 | 18.95 |
| CS(=O)(=O)N[C@@H]1CN(C(=O)c2cnccn2)[C@@H]2CCCO[C@@H]21 | -34.02 |
| CCc1ccc(NC(C(N)=O)c2ccc(F)cc2)cc1 (stereo not drawn) | 17.32 |
| CC(C)(C)Oc1ccc(NCC(=O)NCc2ccco2)cc1 | 108 |
| COC(=O)c1cccc(CN(C)C(C)c2ccccn2)c1 (stereo not drawn) | 21.51 |
| Cc1noc(C)c1-c1cccc(C2CN(S(=O)(=O)N(C)C)CCO2)n1 (stereo not drawn) | 37.24 |
| Cn1nc(CN2CCCCC(N)C2)c2c(Cl)cccc21 (stereo not drawn) | -4.365 |
| Cc1cc(C(=O)Nc2cccn(Cc3ccc(F)cc3)c2=O)no1 | 24.65 |
| CC(C)Oc1cccc(C(O)CNC(=O)CCc2ccncc2)c1 (stereo not drawn) | 31.72 |
| c1ccc(Cn2cccn2)c(CNCC2CNc3ccnn3C2)c1 (stereo not drawn) | -42.61 |
| COc1cccc(-c2nc(C)c(C(=O)N[C@@H](CCSC)C(=O)O)s2)c1 | 4.928 |
| CNC(=O)c1cc(C)nc(C2(C)CCCN2c2cc(C)ncn2)n1 (stereo not drawn) | -3.041 |
| CCNc1ncc(C(=O)NCc2ccc3nsnc3c2)cn1 | 105.6 |

| SMILES | Percent Effect [%] |
| --- | --- |
| CC(=O)c1ccn(CC(=O)Nc2nn(CC3CC3)c3ccccc23)n1 | 23.92 |
| CCCN1CCC(Cc2noc(-c3cccnc3OC)n2)CC1 | 20.11 |
| CC(NC(=O)Nc1nccs1)C(=O)NC1CCCC1 (stereo not drawn) | 13.09 |
| COc1c(CC2CC(CO)=NO2)c(Br)c2c(c1OC)OCO2 (stereo not drawn) | -3.025 |
| O=C(c1ccc[nH]1)N1CCOCC12CCCC2 | -33.44 |
| COCC1CN(Cc2ccc(OC)cc2)Cc2nn(C)cc21.O=C(O)C(F)(F)F (stereo not drawn) | 102.7 |
| O=C(Nc1nccs1)c1csc(NC2CCCC2)n1 | 105.9 |
| CCCN(CCC)c1ncc(S(=O)(=O)c2ccc(OC)cc2)c(N)n1 | 26.01 |
| CCn1cc(-c2cc(C(F)(F)F)nc(NC3CCCC3)n2)c(C)n1 | 101.8 |
| Cc1cc(NS(=O)(=O)c2cccs2)ccc1-n1cccc1C(=O)O | 31.6 |
| COc1cccc(OC)c1CNC(Cc1ccsc1)c1ccc(C)cn1 (stereo not drawn) | 62.45 |
| Cn1ccc(NC(=O)CN2CCN(C3CCCC3)C(=O)C2)n1 | 47.35 |
| Cc1nn2c(N3CCC(O)CC3)cc(-c3ccccc3)nc2c1C | 72.96 |
| COCCNC(=O)CSCc1nc(O)c2cc(C(C)C)sc2n1 | -18.87 |
| CC(C)C(=O)N1CCC(NCc2c(C(C)C)nn(C)c2N(C)C)CC1 | 31.79 |
| CCc1ccccc1-n1nnc(C(=O)O)c1-c1ccccn1 | 8.629 |
| CCc1ncc(C(=O)N(C)C(C)c2ccc3c(c2)OCCO3)cn1 (stereo not drawn) | -2.31 |
| COc1cccc(/C=C/CCN2CCCN(C(C)=O)CC2)c1 | 68.14 |
| Cc1nn2c(N3CCC(O)C3)cc(-c3ccccc3)nc2c1C (stereo not drawn) | 16.78 |
| CC(=O)N1CCCC1c1ccc(Br)cn1 (stereo not drawn) | -5.926 |
| CNC(=O)NC(=O)CN(C)C(c1cccnc1)c1ccc(F)cc1F (stereo not drawn) | 14.91 |
| Cc1cccc(CN2CCC3(CCN(c4ccccn4)C3)C2=O)c1.O=C(O)C(F)(F)F (stereo not drawn) | 27.3 |
| CSCc1cccc(NC(=O)N2CCC(N3CC=CC3)C2)c1 (stereo not drawn) | -39.08 |
| O=C(NCC1CCOC1)c1csc(-c2ccc(Cl)cc2)n1 (stereo not drawn) | 25.26 |
| O=C(NCc1ccc(F)cc1)N1CCC(C2OCCO2)CC1 | 9.763 |
| COCC(=O)N(Cc1ccc2cc[nH]c2c1)C1CC1 | 57.03 |

| SMILES | Percent Effect [%] |
| --- | --- |
| COc1ccc(-n2cc(CCO)cn2)cc1C | 105.1 |
| Cc1nc(CN2C[C@H]3C[C@H](C(=O)NCC4CC4)N(C)[C@H]3C2)cs1.O=C(O)C(F)(F)F.O=C(O)C(F)(F)F.O=C(O)C(F)(F)F | -25.01 |
| Cc1nc(N2CCOCC2)nc2c1CCN(C(=O)C1CCCCC1)CC2 | 34.6 |
| Cc1cc(N(C)CCC(O)c2ccccc2)n2nccc2n1 (stereo not drawn) | -28.51 |
| Cc1cnc(N2CCCn3c(nnc3CN(C)C(C)C)C2)nc1.O=C(O)C(F)(F)F | 8.261 |
| CC(=O)Nc1nc(SCc2ccc3c(c2)OCO3)ns1 | 6.348 |
| CCOC(=O)NCCC(O)c1ccoc1 (stereo not drawn) | 23.86 |
| Nc1ccnc(-c2cc(NC3CCNCC3)nc3[nH]ccc23)c1 | 11.63 |
| COCCNC(=O)C(C)n1nc(-c2ccc(C)o2)cc(N)c1=O (stereo not drawn) | -59.92 |
| c1cc(CN2CCC(Cc3noc(C4CC4)n3)CC2)c2c(c1)OCO2 | 11.43 |
| Cc1nc(N2CCCC2)nc2c1CCN(Cc1ccco1)CC2.O=C(O)C(F)(F)F | 96.95 |
| CS(=O)(=O)CCSCc1cc(F)cc2cccnc12 | -6.961 |
| CC1CCN(c2ccc(C(=O)N3CCCC3c3ccc[nH]3)cn2)CC1 (stereo not drawn) | 84.24 |
| CC(C)NC(=O)N1CCN(Cc2ccccn2)CC2(CC(=O)N(C)C2)C1.O=C(O)C(F)(F)F.O=C(O)C(F)(F)F (stereo not drawn) | -0.1639 |
| CCOCCC1(CNC(=O)c2ccncc2)CCC1 | 19.62 |
| CS(=O)(=O)NC[C@]12COC[C@H]1CN(C(=O)C1CC=CC1)C2 | -4.911 |
| Cc1nn(Cc2ccc(F)cc2)c2[nH]nc(N)c12 | 41.44 |
| CN1C(=O)COc2cc(NC(=O)CCc3nc4cccnc4[nH]3)ccc21 | 11.88 |
| Cc1cc2nc(C(C)C)cc(NCc3ccncc3)n2n1 | -23.44 |
| CNC(=O)[C@@H]1CC[C@@H]2[C@@H](CCN2Cc2ccccc2F)O1.O=C(O)C(F)(F)F | -11.16 |
| O=C(c1ccncc1)N1CCC(Cc2cnc3[nH]ccc3c2)CC1 | -105.2 |
| CN1CCOC(CNCc2coc(-c3cccc(Cl)c3)n2)C1 (stereo not drawn) | 12.33 |
| O=C(O)C(F)(F)F.c1cnc(N2CCC3(CC2)CN(CC2CC2)c2ccccc23)nc1 | 32.03 |
| N#Cc1ccc(N2CCC(OCCc3ccccc3)CC2)nc1 | 51.1 |
| CC(O)CN1CC(C)(C)CN(C(=O)CCc2ccccc2)CC1=O (stereo not drawn) | 4.925 |
| CCN(C)S(=O)(=O)N1CCCC(c2nc(-c3ccccc3)c[nH]2)C1 (stereo not drawn) | -4.787 |

| SMILES | Percent Effect [%] |
| --- | --- |
| Cn1nccc1-c1ccc2nc(C3CCN(CC4CC4)CC3)nn2c1.O=C(O)C(F)(F)F.O=C(O)C(F)(F)F | -10.01 |
| Cc1nc(NCc2ccc(C)o2)cc(C2CCNCC2)n1 | -17.21 |
| Br.O=C(O)c1csc(NCCc2ccccc2)n1 | 71.03 |
| Cn1ccc(C(=O)N2CCCC(c3cc4cccnc4c(O)n3)C2)n1 (stereo not drawn) | -16.1 |
| O=C(NCCC1=CCCCC1)c1cc(-c2ccc(O)cc2)n[nH]1 | 22.09 |
| O=C1NCCCc2[nH]c(Cc3cccc(Cl)c3)nc21 | -7.355 |
| CCOc1ccccc1C(=O)NS(=O)(=O)c1ccc2c(c1)OCCCO2 | 27.03 |
| O=C(CC(SC1CCCCC1)C(=O)O)c1ccc(Cl)cc1 (stereo not drawn) | 11.66 |
| COc1cc(-n2cc(CCO)cn2)ccc1NC(C)=O | 12.75 |
| O=C(O)COc1ccccc1CN1CCCC1c1ccncn1 (stereo not drawn) | -19.71 |
| c1ccc(Cc2nc(CNC3CCOC4(CCOCC4)C3)no2)cc1 (stereo not drawn) | 8.637 |
| Cc1csc(C(Cc2ccsc2)NC(=O)CN(C)Cc2ccccn2)n1.Cl (stereo not drawn) | 68.23 |
| Fc1cnc(N2CCOC3(CCN(Cc4cccs4)CC3)C2)nc1.O=C(O)C(F)(F)F.O=C(O)C(F)(F)F | 5.693 |
| Cc1ccc(CN2Cc3c(C(=O)N4CCN(C)CC4)nn(C)c3C2)s1.O=C(O)C(F)(F)F.O=C(O)C(F)(F)F.O=C(O)C(F)(F)F | -2.835 |
| Cc1ccccc1OCC1CCCN(c2cc(N)nc(N)n2)C1 (stereo not drawn) | 79.75 |
| N#Cc1ncn(CCC(=O)Nc2cc(Cl)ccc2Cl)n1 | 44.53 |
| Cc1nc(C)c(C(C)NCc2c(C)nn(C)c2N(C)C)s1 (stereo not drawn) | 45.94 |
| CC[C@H]1N(C)CCC[C@]12CCC(=O)N2Cc1ccncc1.O=C(O)C(F)(F)F.O=C(O)C(F)(F)F | 4.525 |
| O=C(Nc1ccccc1-c1cccs1)N1CCN(CC(F)F)CC1 | -4.883 |
| CC[C@@H]1N(CC2CC2)CCC[C@]12CCC(=O)N2CCOC.O=C(O)C(F)(F)F | 52.28 |
| CC(C(=O)NCC(C)(C)c1ccc2c(c1)OCCO2)n1cncn1 (stereo not drawn) | -4.418 |
| Cc1ccccc1CN1CCC(NCC2CNc3ccnn3C2)CC1 (stereo not drawn) | 54.71 |
| CN(Cc1nnc(C2CC2)n1C)C1CCN(Cc2ccc(F)cc2)C1 (stereo not drawn) | 10.51 |
| O=C1CC(N2CCN(c3ccccc3O)CC2)C(=O)N1Cc1cccs1 (stereo not drawn) | 63.35 |
| O=C(Nc1ccccc1OC1CCOC1)c1cc[nH]n1 (stereo not drawn) | -18.84 |
